In PubChem BioAssay (NCATS):
Results filed as inconclusive are left out. Calls of active or inactive are those of the source. Calls come from the whole dose curve; as a rule, active = well fitted curve in the direction sought with a large enough effect; inconclusive = small, poorly fitted or top-dose-only effect, or another doubt; inactive = no such curve, though single readings can be large; an effect the other way counts as inactive or inconclusive.

Key:
[1] = qHTS to identify inhibitors of the type 1 interferon - major histocompatibility complex class I in skeletal muscle: primary screen against the NCATS Pharmaceutical Collection (AID 1347407);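 note: luminescence of HiBiT knocked into endogenous HLA-B as interferon-induced MHC class I level; % is set by controls: 0 for no effect and ±100 for the full control effect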
Summary of the method: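 Immortalized human myoblasts (C25cl48) with HiBiT knocked into endogenous HLA-B*08:01 were stimulated with 4 ng/ml IFN-beta and treated with compounds (8-point, 1:5, top 46 uM final) for 24 h at 37 C; HiBiT lytic luminescence read.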

[2] = target: Protein phosphatase 1D (Homo sapiens) (UniProt O15297); test: RapidFire Mass Spectrometry qHTS Assay for Modulators of WT P53-Induced Phosphatase 1 (WIP1) (AID 1347424);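 note: amount of dephosphorylated VEPPL-S-QETFS peptide product formed by WIP1; series mostly up to about 63 µM; plate controls were DMSO wells for no effect and GSK830371 inhibitor control at 10 µM for full effect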
Protein phosphatase 1D (Homo sapiens), sequence (O15297 whole entry, looked up): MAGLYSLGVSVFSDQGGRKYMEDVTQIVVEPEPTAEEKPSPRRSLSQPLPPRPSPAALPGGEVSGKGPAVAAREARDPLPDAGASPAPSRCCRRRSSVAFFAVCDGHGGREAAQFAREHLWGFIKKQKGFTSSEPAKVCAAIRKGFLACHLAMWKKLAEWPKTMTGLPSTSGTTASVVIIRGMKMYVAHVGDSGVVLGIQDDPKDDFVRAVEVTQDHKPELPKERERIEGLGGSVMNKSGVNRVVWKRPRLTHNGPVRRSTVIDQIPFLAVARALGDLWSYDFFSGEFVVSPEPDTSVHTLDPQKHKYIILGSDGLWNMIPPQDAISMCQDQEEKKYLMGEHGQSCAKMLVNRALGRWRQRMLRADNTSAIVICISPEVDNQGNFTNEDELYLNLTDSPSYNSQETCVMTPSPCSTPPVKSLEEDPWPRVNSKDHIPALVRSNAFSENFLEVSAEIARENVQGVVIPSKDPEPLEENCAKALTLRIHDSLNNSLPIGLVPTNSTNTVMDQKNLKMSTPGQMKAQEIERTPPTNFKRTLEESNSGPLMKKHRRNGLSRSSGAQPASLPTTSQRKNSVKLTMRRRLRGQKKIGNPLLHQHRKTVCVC
Summary of the method: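 RapidFire mass spectrometry measured dephosphorylated peptide after 5 min room-temperature reaction of 2 uM VEPPL-pS-QETFS with 10 nM WIP1 (50 mM Tris-HCl pH 7.5, 30 mM MgCl2, 0.1 mM EGTA, BSA), following 1 hr compound preincubation; 1 uM isotope-labelled product standard.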

[3] = target: Protein phosphatase 1D (Homo sapiens) (UniProt O15297); test: Rhodamine-PBP qHTS Assay for Modulators of WT P53-Induced Phosphatase 1 (WIP1) (AID 1347425); note: % of control where 0% means no effect
Summary of the method: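 5 nM WIP1 + 10 uM Rh-PBP, 50 mM Tris pH 7.5, 30 mM MgCl2, 1 mM TCEP, 0.1 mM EGTA, BSA; cpds pinned, 1 hr RT; + 10 uM phosphopeptide; fluorescence 1-min reads x 11 min; delta = f1 - f0.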

[4] = Primary qHTS for inhibitors of La Crosse Virus (LACV) - induced cell death in SH-SY5Y cells (AID 1508616);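 note: top concentration of the series differs between compounds; 0% = infected DMSO wells and 100% = uninfected DMSO wells; higher means more rescue of cells from virus-induced death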
Summary of the method: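 SH-SY5Y, 6000 cells/well; cpd via pin tool in DMSO; LACV 0.01 MOI; 6 d 37C 5% CO2; ATPLite, 5 min RT; luminescence normalized to ±virus DMSO controls.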

[5] = target: Calcium and integrin-binding protein 1 (Homo sapiens) (UniProt Q99828); test: Primary qHTS for Identification of Calcium Integrin Binding Protein 1 (CIB1) Competitor (AID 1508620);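 note: GST tagged CIB1 binding a fluorescein labelled alphaIIb integrin peptide tracer; top concentration of the series differs between compounds; % is set by controls: 0 for no effect and ±100 for the full control effect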
Calcium and integrin-binding protein 1 (Homo sapiens), sequence (Q99828 whole entry, looked up): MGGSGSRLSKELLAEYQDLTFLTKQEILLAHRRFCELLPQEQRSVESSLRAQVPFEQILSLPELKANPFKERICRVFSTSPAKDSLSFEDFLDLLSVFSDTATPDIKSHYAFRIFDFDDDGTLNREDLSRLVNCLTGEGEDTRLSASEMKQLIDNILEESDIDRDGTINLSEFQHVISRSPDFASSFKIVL
Summary of the method: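 CIB1-GST (1 uM final) and compound incubated 15 min at room temperature before adding FITC-alphaIIb peptide tracer (100 nM final). Competition for binding read by fluorescence polarization (ex 480, em 540) after another 15 min at room temperature.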

[6] = qHTS for inhibitors of adenylyl cyclases using a fission yeast platform: a pilot screen against the NCATS LOPAC library (AID 1347410);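 note: plate controls were DMSO vehicle for no effect and DPI positive control for full effect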
Summary of the method: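 S. pombe CHP2027 (AC9-GNAS-PDE4D2) carrying a PKA-repressed fbp1-GFP reporter was exposed to LOPAC compounds (final up to 57 µM) for 18 h at 30C in the dark, in EMM with histidine, lysine and uracil; GFP gain-of-signal read by laser scanning cytometry.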

[7] = target: Calcium and integrin-binding protein 1 (Homo sapiens) (UniProt Q99828); test: Validation qHTS for Identification of Calcium Integrin Binding protein 1 (CIB1) Competitor (AID 1508618); note: % is set by controls: 0 for no effect and ±100 for the full control effect
Summary of the method: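 Displacement of FITC-alphaIIb peptide (100 nM) from CIB1-GST (1 uM) is monitored by polarization in quantitative HTS format; buffer carries 5 mM CaCl2 and 125 mM NaCl at pH 7.4, incubations are at room temperature.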

[8] = Confirmatory qHTS for small molecule stabilizers of the endoplasmic reticulum resident proteome: Secreted ER Calcium Modulated Protein (SERCaMP) assay (AID 1508628); note: nearly all actives have a fitted effect of over 40% in size; note: potency is the fitted concentration of half-maximal effect
Summary of the method: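 Reporter secretion upon ER calcium depletion (100 nM thapsigargin, 4 h, 37C) is measured as medium luminescence with coelenterazine, after 16 h compound pretreatment of SH-SY5Y-GLuc-SERCaMP cells; primary at three concentrations up to 38.3 uM, follow-up at 11 (up to 76.6 uM).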

[9] = Cell Viability qHTS for small molecule stabilizers of the endoplasmic reticulum resident proteome (AID 1508629); conditions: cell viability counter-screen, 100 nM thapsigargin for final 4 h;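 note: human SH-SY5Y neuroblastoma cells carrying the GLuc-SERCaMP reporter; compound exposure about 46 h in total before the viability read; % is set by controls: 0 for no effect and ±100 for the full control effect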
[10] = target: Single-stranded DNA cytosine deaminase (Homo sapiens) (UniProt Q9GZX7); test: Validation qHTS assay for inhibitors of Activation Induced Cytidine Deaminase (AID): AID signal (AID 1347429); note: % is set by controls: 0 for no effect and ±100 for the full control effect
Single-stranded DNA cytosine deaminase (Homo sapiens), sequence (Q9GZX7 whole entry, looked up): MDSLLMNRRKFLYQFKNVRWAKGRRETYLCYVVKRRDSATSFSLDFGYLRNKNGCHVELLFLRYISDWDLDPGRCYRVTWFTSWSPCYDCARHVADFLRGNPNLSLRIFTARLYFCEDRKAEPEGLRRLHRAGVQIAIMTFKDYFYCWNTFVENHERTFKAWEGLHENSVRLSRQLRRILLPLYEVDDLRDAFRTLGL
Summary of the method: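 Steps: dispense AID with UDG; pin-transfer compound up to 114 uM final; add DJC20/DJC23 substrate and hold 4 hr at room temperature; add NaOH, hold 30 min; read FRET signal (540/590 nm).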

[11] = Counterscreen qHTS for small molecule stabilizers of the endoplasmic reticulum resident proteome: GLuc-NoTag assay (AID 1508627);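 note: series mostly up to about 76 µM; 0% = thapsigargin alone and -100% = DMSO vehicle control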
Summary of the method: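 Counterscreen line: SH-SY5Y-GLuc-NoTag cells, treated with compound 19 hr before a 4 hr, 100 nM thapsigargin calcium depletion. Secreted Gaussia luciferase in the medium was measured by luminescence after coelenterazine was added (0.07x final), with cells unlysed.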

[O-][n+]1cccc(CO)c1
inactive: Potency [1] | outcome [2] | outcome [3] | outcome [4] | outcome [5]

CC/C=C(\C(=O)N[C@@H]1C(=O)N2C(C(=O)OCOC(=O)C(C)(C)C)=C(COC(N)=O)CS[C@H]12)c1csc(N)n1
inactive: Potency [1] | outcome [2] | outcome [3] | outcome [4] | outcome [5]

O=C(CCCN1CCN(c2ccccn2)CC1)c1ccc(F)cc1
inactive: Potency [1] | outcome [2] | outcome [3] | outcome [4] | outcome [5]

CC(C)(C)C(=O)C(Oc1ccc(Cl)cc1)n1ccnc1 (configuration not stated)
inactive: Potency [1] | outcome [2] | outcome [3] | outcome [4] | outcome [5]

COC(=O)[C@H]1[C@H]2C[C@@H]3c4[nH]c5cc(OC)ccc5c4CCN3C[C@H]2C[C@@H](OC(=O)COc2ccc(OC)cc2)[C@@H]1OC
inactive: Potency [1] | outcome [2] | outcome [3] | outcome [4] | outcome [5]

Cc1ccc2nc(N)[nH]c(=O)c2c1Sc1ccncc1
inactive: Potency [1] | outcome [2] | outcome [3] | outcome [4] | outcome [5]

COc1ccccc1O
inactive: Potency [1] | outcome [2] | outcome [3] | outcome [4] | outcome [5]

C/C(=C(\CCOP(=O)(O)O)SC(=O)c1ccccc1)N(C=O)Cc1cnc(C)nc1N
inactive: activity change, negative = inhibition [1] -12.9% [at 3.83 µM] | activity change, negative = inhibition [2] 3.91% [at 6.17 µM] | activity change, negative = inhibition [3] -15.2% [at 4.81 µM] | activity change [4] -1.14% [at 0.431 µM] | activity change, negative = inhibition [5] -4.19% [at 12.4 µM]

CCOC(=O)c1ccc(O)cc1
inactive: Potency [1] | outcome [2] | outcome [3] | outcome [4] | outcome [5]

C[C@H]1O[C@H](O[C@H]2[C@H](O)[C@@H](O)[C@@H](O[C@H]3[C@H](O)[C@@H](O)[C@H](O)O[C@@H]3CO)O[C@@H]2CO)[C@H](O)[C@@H](O)[C@@H]1N[C@H]1C=C(CO)[C@@H](O)[C@H](O)[C@H]1O
inactive: Potency [1] | outcome [2] | outcome [3] | outcome [4] | outcome [5]

O=Cc1ccccc1C=O
inactive: Potency [1] | outcome [2] | outcome [3] | outcome [4] | outcome [5]

CC(C)(C)C(=O)NCCCC(=O)O
inactive: Potency [1] | outcome [2] | outcome [3] | outcome [4] | outcome [5]

CCCCC(CC)COC(=O)c1ccccc1O (configuration not stated)
inactive: Potency [1] | outcome [2] | outcome [3] | outcome [4] | outcome [5]

Nc1ccc(S(=O)(=O)Nc2nccs2)cc1
inactive: Potency [1] | outcome [2] | outcome [3] | outcome [4] | outcome [5]

C[C@]12CC[C@@H]3c4ccc(O)cc4CC[C@H]3[C@@H]1CC[C@@H]2OC(=O)CCC1CCCC1
inactive: Potency [1] | outcome [2] | outcome [3] | outcome [4] | outcome [5]

O=C(O)[C@H](O)c1ccccc1
inactive: Potency [1] | outcome [2] | outcome [3] | outcome [5]

CCn1cc(C(=O)O)c(=O)c2cnc(N3CCNCC3)nc21
inactive: Potency [1] | outcome [2] | outcome [3] | outcome [4] | outcome [5]

O=c1[nH]cnc2c1ncn2[C@@H]1O[C@H](CO)[C@@H](O)[C@H]1O
inactive: Potency [1] | outcome [2] | outcome [4]

CC1(C)OC(=O)NC1=O
inactive: Potency [1] | outcome [2] | outcome [3] | outcome [4] | outcome [5]

CC(=O)CCC(=O)O
inactive: Potency [1] | outcome [2] | outcome [3] | outcome [4] | outcome [5]

CC1(C)Oc2ccc(C#N)cc2[C@@H](N2CCCC2=O)[C@@H]1O
inactive: Potency [1] | outcome [2] | outcome [3] | outcome [4] | outcome [5]

NC(=O)NNc1ccccc1
inactive: Potency [1] | outcome [2] | outcome [3] | outcome [4] | outcome [5]

NC(CSCC(=O)O)C(=O)O (configuration not stated)
inactive: Potency [1] | outcome [2] | outcome [3] | outcome [4] | outcome [5]

O=C1OC(OC(=O)c2cccnc2Nc2cccc(C(F)(F)F)c2)c2ccccc21 (configuration not stated)
inactive: Potency [1] | outcome [2] | outcome [3] | outcome [4] | outcome [5]

Cc1ccc(C(C)C)cc2c(C)ccc1-2
inactive: outcome [2] | outcome [3] | outcome [4]

COc1cc(C(=O)N2CCOCC2)cc(OC)c1OC
inactive: Potency [1] | outcome [2] | outcome [4] | outcome [5]

Cc1c(O)cccc1C(=O)N[C@@H](CSc1ccccc1)[C@H](O)CN1C[C@H]2CCCC[C@H]2C[C@H]1C(=O)NC(C)(C)C
inactive: outcome [6] | outcome [2] | outcome [3] | outcome [4] | outcome [7] | outcome [5] | max response [9] 7.19%
active: Potency [8] 11.2 µM

O=C(O)COc1nn(Cc2ccccc2)c2ccccc12
inactive: Potency [1] | outcome [2] | outcome [4]

Cc1ncc([N+](=O)[O-])n1CC(O)CCl (configuration not stated)
inactive: Potency [1] | outcome [2] | outcome [4] | outcome [5]

CCN(CC)CCCC(C)Nc1c2ccc(Cl)cc2nc2ccc(OC)cc12 (configuration not stated)
inactive: outcome [6] | outcome [2] | outcome [3] | Potency [10] | outcome [4]

Nc1ccc(S(=O)(=O)Nc2ccc(Cl)nn2)cc1
inactive: Potency [1] | outcome [2] | outcome [4] | outcome [5]

C=CCn1c(=O)n([C@@H]2O[C@H](CO)[C@@H](O)[C@H]2O)c2nc(N)[nH]c(=O)c21
inactive: Potency [1] | outcome [2] | outcome [4] | Potency [11] | Potency [8]

O=C1O[C@H]([C@@H](O)CO)C(O)=C1O
inactive: Potency [1] | outcome [2] | outcome [4]

CO/N=C(\C(=O)N[C@@H]1C(=O)N2C(C(=O)O)=C(CSc3nc(=O)c(O)nn3C)CS[C@H]12)c1csc(N)n1
inactive: Potency [1] | outcome [3] | outcome [4] | outcome [5]

COc1ccc(S(=O)(=O)Nc2nnc(CC(C)C)s2)cc1
inactive: Potency [1] | outcome [2] | outcome [4] | outcome [5]

Cc1cccc(C)c1NC(=O)CN(CC(=O)O)CC(=O)O
inactive: Potency [1] | outcome [2] | outcome [4] | outcome [5]

CC1CC(OC(=O)C(O)c2ccccc2)CC(C)(C)N1C (configuration not stated)
inactive: Potency [1] | outcome [2] | outcome [4] | outcome [5]
